# In PubChem BioAssay (NCATS):
# Records with an inconclusive call do not appear. Values without a mark were called inactive. Calls of active or inactive are those of the source. Calls follow the shape of the dose curve; as a rule, active = well fitted inhibition curve with a large enough effect; inconclusive = small, poorly fitted or top-dose-only effect; inactive = flat fitted curve, though single readings scatter.
# What was measured:
# Test in all cases: Cytotoxic Profiling of Annotated Libraries Using Quantitative High-Throughput Screening (AID 1296008); also: nearly all actives have a fitted effect of over 60% in size
# Settings in all cases: Five cell lines viability, CellTiter-Glo ATP luminescence, 48-72 h; max response: active compounds read low
# HEK293 = tested on: HEK293
# Summary of the method: (§1)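 Cytotoxicity was measured as CellTiter-Glo ATP luminescence, read after 10 min at room temperature. Compound treatment of the cells lasted 48 or 72 hr at 37 degrees Celsius in a qHTS format.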
# HaCat = tested on: HaCat
# Summary of the method: as §1
# KB-3-1 = tested on: KB-3-1
# Summary of the method: as §1
# NIH3T3 = tested on: NIH3T3
# Summary of the method: as §1
# % is scaled to controls: 0 for no effect and ±100 for the full control effect; potency is read from the fitted curve at half-maximal effect.
structure (smiles),measurement,setting,value
O=S(=O)(NC1CCC(c2cc(F)ccc2F)(S(=O)(=O)c2ccc(Cl)cc2)CC1)C(F)(F)F (stereo unspecified),max response,HEK293,-4.12%
same,max response,HaCat,-23.1%
same,max response,KB-3-1,5.9%
same,max response,NIH3T3,-17.1%
CN1CCN(C(=O)c2ccc3cc(CCNc4ncnc5ccc(C#N)cc45)ccc3c2)CC1,Potency,HEK293,2910 nM (active)
same,outcome,HaCat,inactive
same,max response,KB-3-1,-26.4%
same,max response,NIH3T3,-2.38%
Cc1cccc(C)c1-n1c(=O)c2cnc(Nc3ccc(N4CCN(C)CC4)cc3)nc2n2c3ccccc3nc12,Potency,HEK293,517 nM (active)
same,Potency,HaCat,2060 nM (active)
same,Potency,KB-3-1,731 nM (active)
same,Potency,NIH3T3,1300 nM (active)
CC1COC2(OC3CC4C5CC(O[C@@H]6O[C@H](C)[C@@H](O[C@@H]7O[C@@H](C)[C@H](O)[C@@H](O)[C@H]7O)[C@H](O)[C@H]6O)C6CC(O)CCC6(C)C5CCC4(C)C3C2C)C(O)C1 (stereo partly specified),max response,HEK293,3.68%
same,max response,HaCat,-23.5%
same,max response,KB-3-1,7.16%
same,max response,NIH3T3,4.8%
CC1(C)CCCC2(C)C1C(O)C=C(CO)C2(O)CO (stereo unspecified),max response,HEK293,-0.916%
same,max response,HaCat,-4.77%
same,outcome,KB-3-1,inactive
same,max response,NIH3T3,-1.11%
Cc1cc(C(=O)Nc2cccc(C(=O)Nc3cccc(C(F)(F)F)c3)c2)on1,max response,HEK293,2.99%
same,outcome,HaCat,inactive
same,max response,KB-3-1,-0.787%
same,max response,NIH3T3,-17%
C[C@@H]1O[C@@H](OC[C@H]2O[C@@H](Oc3cc(O)cc4c3C(=O)C(O)(Cc3ccc(O)cc3)O4)[C@H](O)[C@@H](O)[C@@H]2O)[C@H](O)[C@H](O)[C@H]1O (stereo partly specified),max response,HEK293,1.44%
same,max response,HaCat,-8.78%
same,max response,KB-3-1,8.25%
same,max response,NIH3T3,2.04%
O=C(COc1cccc2c(=O)[nH]ccc12)c1ccccc1,max response,HEK293,-5.18%
same,max response,HaCat,-15.5%
same,max response,KB-3-1,7.28%
same,max response,NIH3T3,1.93%
CC1CCC2(C=O)C(CO)=CCCC2C1(C)CC(=O)O (stereo unspecified),max response,HEK293,-8.27%
same,max response,HaCat,-1.16%
same,max response,KB-3-1,2.85%
same,max response,NIH3T3,-21.3%
C=C1C(=O)OC2CC3(C)C(CC12)C(C)=CC(O)C3OC(C)=O (stereo unspecified),max response,HEK293,-3.84%
same,max response,HaCat,3.89%
same,outcome,KB-3-1,inactive
same,max response,NIH3T3,-1.8%
C/C(=C\C=C\C(C)C1CCC2(C)C3CCC4C(C)(C)C(=O)CCC45CC35CCC12C)C(=O)O (stereo unspecified),max response,HEK293,-1.63%
same,max response,HaCat,-16.2%
same,max response,KB-3-1,-3.21%
same,max response,NIH3T3,-13.8%
CC1(C)CC[C@]2(C(=O)O[C@@H]3O[C@H](CO[C@@H]4O[C@H](CO)[C@@H](O)[C@H](O)[C@H]4O[C@@H]4O[C@H](CO)[C@@H](O)[C@H](O)[C@H]4O)[C@@H](O)[C@H](O[C@@H]4O[C@H](CO)[C@@H](O)[C@H](O)[C@H]4O)[C@H]3O)CC[C@]3(C)C(=CCC4[C@@]5(C)CC[C@@H](O)[C@@](C)(C(=O)O[C@@H]6O[C@H](CO)[C@@H](O)[C@H](O)[C@H]6O)C5CC[C@]43C)[C@@H]2C1 (stereo partly specified),max response,HEK293,-9.43%
same,max response,HaCat,-7.02%
same,outcome,KB-3-1,inactive
same,max response,NIH3T3,1.8%
c1ccc(-c2ncc(CN3CCN(c4ncccn4)CC3)[nH]2)cc1,max response,HEK293,0.625%
same,max response,HaCat,0.273%
same,max response,KB-3-1,-2.29%
same,max response,NIH3T3,-1.52%
CN(C)C/C=C/C(=O)Nc1cccc(C(=O)Nc2cccc(Nc3ncc(Cl)c(-c4c[nH]c5ccccc45)n3)c2)c1,Potency,HEK293,580 nM (active)
same,Potency,HaCat,4610 nM (active)
same,Potency,KB-3-1,1030 nM (active)
same,Potency,NIH3T3,4110 nM (active)
CCOC(=O)C(CCc1ccccc1)NC1CSC(c2cccs2)CN(CC(=O)O)C1=O (stereo unspecified),max response,HEK293,-2.54%
same,max response,HaCat,1.02%
same,outcome,KB-3-1,inactive
same,max response,NIH3T3,-0.887%
CC1=CC2/C=C(\C)CC[C@@H](O)[C@@H](O)[C@@H]3O[C@@H]3C(=O)[C@]23C(=O)N[C@@H](CC(C)C)[C@@H]3[C@@H]1C (stereo partly specified),max response,HEK293,1.09%
same,max response,HaCat,-27.7%
same,max response,KB-3-1,-2.72%
same,max response,NIH3T3,1.23%
OC/C=C/c1ccc(O[C@@H]2O[C@H](CO)[C@@H](O)[C@H](O)[C@H]2O)cc1,max response,HEK293,-1.19%
same,max response,HaCat,4.35%
same,max response,KB-3-1,3.13%
same,max response,NIH3T3,-0.785%
CC(=O)N[C@H]1[C@H](O[C@H]2CC[C@@]3(C)C(CC[C@]4(C)C3CC=C3[C@@H]5CC(C)(C)CC[C@]5(C(=O)OC5OCC(O)C(O)C5O)CC[C@]34C)C2(C)C)O[C@H](COC2OC(C)C(O)C(OC3OC(C)C(O)C(O)C3O)C2O)[C@@H](O)[C@@H]1O (stereo partly specified),max response,HEK293,-2.57%
same,max response,HaCat,2.89%
same,outcome,KB-3-1,inactive
same,max response,NIH3T3,3.74%
CC1(C)CCC(C)(C)c2cc(C3(c4ccc(C(=O)O)cc4)OCCO3)ccc21,max response,HEK293,-82.5%
same,outcome,HaCat,inactive
same,max response,KB-3-1,9.31%
same,max response,NIH3T3,-24.2%
